Only some compounds are listed: those with a hit (about 6.5% of all), similar ones and a draw of the others.
Fluor 339 460: intrinsic fluorescence of library compounds, ex339/em460 – biochemical, MLSMR library, data from DPM-DC assay, artefact control, profiling panel; compound autofluorescence, ex339/em460 nm, NADH buffer; hits give high values; 1 = no-compound wells, NADH background; fluorescence fold increase at 10 µM; hit rate 5.5% among 65,000;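 active means at 10 µM, mean starting fluorescence two-fold or more over control wells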;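 further: signal is the first read of a kinetic run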
NADH coupling: blocks coupling enzymes of NAD/NADH assays; hit rate 0.02% among 65,000; coupled PK/LDH NADH assays, four targets; IC50, µM (titrated, usually from 10 µM);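 active means single-dose screening hits from any of four coupled enzyme assays that gave an IC50 when retested across doses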;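 further: the DPM-DC format reads NADH fluorescence rather than 340 nm absorbance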
Spn DPM-DC inh: inhibitors of Streptococcus pneumoniae diphosphomevalonate decarboxylase; purified DPM-DC, PK/LDH coupled NADH fluorescence; calls only at 10 µM; hit rate 0.49% among 65,000;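 active means the 320 compounds with the highest percent inhibition in the single-dose primary screen, excluding strongly autofluorescent ones, cut at about 32% in these data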;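 further: kinetic rate of NADH fluorescence loss reporting ADP formed by the decarboxylase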
Spn MK inh: S. pneumoniae mevalonate kinase inhibition; purified MK, PK/LDH-coupled NADH absorbance 340 nm; inhibition, % at 10 µM; hit rate 0.48% among 65,000; AID 555;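 active means ranked among the strongest by inhibition in the single 10 µM screen, a fixed top-ranked set picked for dose follow-up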
PMK inhibit: S. pneumoniae PMK inhibition | purified PMK, PK/LDH-coupled NADH absorbance 340 nm | hit rate 0.49% among 65,000 | inhibition, % at 10 µM;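 active means top-ranked compounds by inhibition in the single 10 µM screen, taking a fixed number of the strongest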
Abs 340nm: compound absorbs light at 340 nm | compound absorbance at 340 nm, fold over control | fold change at 10 µM | 65,000 tested, under 10 active | AID 708;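 active means at 10 µM dose, initial 340 nm absorbance at least 2 fold that of control wells; inactive means change under 2 fold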;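 further: initial absorbance extrapolated from kinetic A340 decline of NADH oxidation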
Numbers stand for hits; 0 = inactive; - = no result given; + = active, no number; [ ] = another dose, or the depositor's remark.

SMILES	Fluor 339 460	NADH coupling	Spn DPM-DC inh	Spn MK inh	PMK inhibit	Abs 340nm
Cc1csc(NC(=O)C2CCC(C)(C(=O)O)C2(C)C)n1 (stereo not drawn)	0	0	0	0	29	0
CCCC(C(=O)NC1CCCC1)N(CC1CCCO1)C(=O)c1snc(C(N)=O)c1N (stereo not drawn)	2.8	0	0	0	0	0
Cc1cc(N2CCN(C)CC2)nc2ccc(NC(=O)c3ccc4c(c3)OCO4)cc12	0	0	0	0	0	0
COc1ccccc1NC(=O)Cn1nnc(-c2ccccc2NC(=O)c2cccs2)n1	0	0	0	0	0	0
Cc1oc(C(=O)O)cc1COc1ccc2c(C)cc(=O)oc2c1	2.1	0	0	0	0	0
O=C(Nc1ccccc1F)c1ccc(S(=O)(=O)NCC2CCCO2)cc1 (stereo not drawn)	0	0	0	0	0	0
COC(=O)c1ccccc1NC(=O)C(CCS(C)(=O)=O)NC(C)=O (stereo not drawn)	0	0	0	0	0	0
CCOc1ccc2oc(-c3ccccc3)c(C(=O)O)c2c1	3.9	0	-	0	0	0
CC1CCc2sc3ncnc(N4CCOCC4)c3c2C1 (stereo not drawn)	0	0	0	0	0	0
Cc1cc(OCC(=O)N(C)C)c2c(-c3ccccc3)cc(=O)oc2c1	0	0	0	0	0	0
COCCNC(=O)CSc1nc2ccc(N3CCOCC3)cc2c(=O)n1CCc1ccccc1	4.1	0	-	0	0	0
CC(=O)NCCn1c(SCc2ccccc2F)nc2ccccc2c1=O	0	0	0	0	0	0
CCN(CC)C(=O)C1CCCN(Cc2ccc(OC)c(C)c2)C1 (stereo not drawn)	0	0	0	51	0	0
N#Cc1nc(COc2ccc(F)cc2)oc1N1CCC(Cc2ccccc2)CC1	0	0	0	0	0	0
Cc1nn(Cc2ccccc2Cl)c2sc(C(=O)NCCCn3ccnc3)cc12	0	0	0	0	0	0
CCC(=O)N1CCc2cc(Br)cc(S(=O)(=O)C3(C(=O)OC)CC3)c21	0	0	0	0	0	0
CCn1c(-c2ccc(N)cc2)nc2ccccc21	0	0	0	0	0	0
CCc1ccc2[nH]c(=O)c(CN(CCN(C)C)C(=O)Nc3ccccc3)cc2c1	0	0	0	0	0	0
CNC(=O)CCC(=O)Nc1ccc(C(=O)OC)cc1	0	0	0	0	0	0
Cc1cc(C)n(-c2ccc(C(=O)Nc3nc4ccccc4s3)cc2)n1	3.3	0	0	0	0	0
O=C(NC1(C(F)(F)F)C(=O)Nc2c1c(=O)[nH]c(=O)n2Cc1ccco1)C1CC1 (stereo not drawn)	0	0	0	0	0	0
COc1cccc(N(CC(=O)N2CCN(C)CC2)S(=O)(=O)c2ccccc2)c1	0	0	0	0	0	0
N=c1c(C(=O)NCc2ccc3c(c2)OCO3)cc2c(=O)n3ccccc3nc2n1Cc1cccnc1	0	0	0	0	0	0
CSc1ccccc1NC(=O)c1cc(CC(C)C)on1	0	0	0	0	0	0
Nc1c(S(=O)(=O)c2cccc(Cl)c2)c2nc3ccccc3nc2n1CCN1CCOCC1	3.9	0	-	0	0	0
SMILES	Fluor 339 460	NADH coupling	Spn DPM-DC inh	Spn MK inh	PMK inhibit	Abs 340nm
Clc1ccc(OCCCn2cncn2)cc1Cl	0	0	0	0	0	0
COC(=O)c1cc2c([nH]c3ccccc32)c(C)n1	4.84	0	-	0	0	0
Cc1cc(C)n2nc(SCC(=O)NCc3ccco3)nc2n1	0	0	0	0	30	0
CCCCCn1c(SCC#N)nc2cc(C(=O)NCC3CCCO3)ccc2c1=O (stereo not drawn)	0	0	+	0	0	0
CN(C)c1ccc2c(O)cc(=O)n(C)c2c1	2.3	0	-	0	0	0
CCN1CCN(c2oc(-c3ccc(OC)cc3)nc2C#N)CC1	3.8	0	-	0	0	0
COc1ccc(C(=O)Nc2ccncc2)cc1OC	0	0	0	0	40	0
O=C(c1ccco1)N1CCN(c2nc3ccccc3n3nnnc23)CC1	0	0	0	0	0	0
O=C(c1cc2c(ccc3ccccc32)oc1=O)N1CCN(CCO)CC1	2.1	0	-	0	0	0
COc1ccc(NC(=O)CN2CCN(S(=O)(=O)c3ccc(Cl)cc3)CC2)cc1	0	0	0	0	0	0
COc1cc(C2C(C#N)=C(C)NC3=C2C(=O)CC(C)(C)C3)ccc1OCCO (stereo not drawn)	0	0	0	0	0	0
CCN(CC)S(=O)(=O)c1ccc(C(=O)OCC(=O)N2CCN(C(=O)c3ccco3)CC2)cc1	0	0	0	48.0	0	0
Cc1nc2cc(C(=O)O)ccc2s1	0	0	0	0	0	0
CCOC(=O)c1ccccc1NC(=O)c1cc2sccc2n1C	2.6	0	0	0	0	0
COc1ccc2[nH]c(=O)c(CN(CCO)C(=O)c3ccccc3F)cc2c1	2.9	0	0	0	0	0
CC(C)OC(=O)CC(=O)c1sc2nc3c(cc2c1N)CN(C)CC3	4.84	0	-	0	0	0
Cn1cnc2c1c(=O)n(Cc1ccc(F)cc1Cl)c(=O)n2C	0	0	0	0	0	0
O=c1c2ccccc2c2ccccc2c(=O)n1Cc1ccco1	0	0	0	0	0	0
Cc1[nH]c2ccccc2c1SCC(=O)N1CCOCC1	0	0	0	0	0	0
O=c1[nH]cnc2nn(-c3ccccc3)nc12	0	0	0	0	0	0
Cc1nn(-c2ccccc2)c2nc(-c3ccncc3)cc(C(=O)NCc3ccco3)c12	0	0	0	0	0	0
COCCn1c(=NC(=O)CSCC(=O)NC2CCCCC2)sc2cc(OC)ccc21	2.04	0	0	0	0	0
c1coc(CNc2ncnc3sc4c(c23)CCCCC4)c1	0	0	0	0	0	0
c1ccc2c(c1)[nH]c1c(NCC3CCCO3)ncnc12 (stereo not drawn)	2.78	0	0	0	0	0
Cc1nnc(NC(=O)CSc2nnc(Cc3cccn3C)n2-c2cccc(C(F)(F)F)c2)s1	0	0	0	0	0	0
SMILES	Fluor 339 460	NADH coupling	Spn DPM-DC inh	Spn MK inh	PMK inhibit	Abs 340nm
CC1Cc2ccccc2N1C(=O)CN1C(=O)CN(C)C(=O)c2ccccc21 (stereo not drawn)	0	0	0	0	0	0
CC(C)CCNC(=O)c1cnn2c(C(F)(F)F)cc(-c3ccco3)nc12	3	0	0	0	0	0
COc1ccc(-c2cc3nc4n(c(=O)c3s2)CCOC4)cc1	2.36	0	-	0	0	0
COCCn1c(=S)[nH]c2ccc(N(C)C)cc2c1=O	3.8	0	0	0	0	0
CCSc1ccc2nnc(-c3ccc(F)cc3)n2n1	2	0	0	0	0	0
O=c1c2cc(N3CCOCC3)ccc2[nH]c(=S)n1Cc1ccco1	3.54	0	0	0	0	0
O=C1CCC(C(=O)N(Cc2ccco2)C2(C(=O)NC3CCCC3)CCCCC2)N1 (stereo not drawn)	0	0	+	0	0	0
COc1ccc(NC(=O)c2cc3cc(OC)ccc3oc2=N)cc1	0	0	0	0	0	0
COc1ccccc1N1CCN(C(=O)CSc2nnc(NC(=O)c3ccco3)s2)CC1	0	0	+	0	0	0
CCC(=O)c1cc2c(C)cc(=O)oc2c(C)c1O	0	0	0	0	0	0
Nc1nnc(-c2ccncc2)s1	3.88	0	-	0	0	0
COc1ccccc1N1CC(O)=C(c2nc3ccccc3c(=O)[nH]2)C1=N	2.5	0	0	0	0	0
CC1(C)CC(=O)C(C=NCCN2CCN(CCc3ccccc3)CC2)=C(O)C1	0	0	0	0	+	0

Assay outcomes (PubChem)
